Records with an inconclusive call do not appear. The source made the active and inactive calls. Unless noted, calls come from the whole dose curve; as a rule, active = well fitted curve in the direction sought with a large enough effect in the repeat runs; inconclusive = weak or mixed curves; inactive = no such curve, though single readings can be large; an effect the other way counts as inactive or inconclusive.
Experiments:
[1] = qHTS assay to identify small molecule agonists of the vitamin D receptor (VDR) signaling pathway - cell viability counter screen (AID 743224); note: series mostly up to about 63 µM; % is set by controls: 0 for no effect and ±100 for the full control effect; nearly all actives have a fitted effect of over 50% in size
Procedure, shortened: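 VDR-bla cell line, quantitative HTS format; 16 h compound incubation (37C, 5% CO2); ATP-based CellTiter-Glo luminescence measured in the reporter assay wells.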

[2] = qHTS assay to identify small molecule antagonists of the vitamin D receptor (VDR) signaling pathway - cell viability counter screen (AID 743225); note: % is set by controls: 0 for no effect and ±100 for the full control effect; nearly all actives have a fitted effect of over 50% in size
Procedure, shortened: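 VDR-bla HEK 293T cells, 4 h pre-incubation at 37C, then compound plus 1-alpha,25-dihydroxyvitamin D3 (3 nM final) for 16 h. After the beta-lactamase FRET read, CellTiter-Glo was added to the same wells; luminescence after 30 min at room temperature.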

[3] = qHTS assay to identify small molecule agonists of the NFkB signaling pathway - cell viability counter screen (AID 1159515; calls by dose curve; note: series mostly up to about 61 µM; % is set by controls: 0 for no effect and ±100 for the full control effect; nearly all actives have a fitted effect of over 55% in size)
Procedure, shortened: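 Viability in NFkB-bla ME-180 cells was measured by CellTiter-Glo luminescence, 30 min room temperature, in wells already treated 5 hr with compounds and read for reporter FRET.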

[4] = qHTS assay to identify small molecule agonists of the endoplasmic reticulum stress response signaling pathway (AID 1159516; active = well fitted activation curve with a large enough effect in the signal ratio in the repeat runs, not every such curve was filed as active; the % refers to the signal ratio; note: % is set by controls: 0 for no effect and ±100 for the full control effect)
Procedure, shortened: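 ER stress element reporter (bla) in HeLa. 1,500 cells/well, overnight attachment; 5 hr compound; 2 hr RT substrate; dual-emission fluorescence.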

[5] = qHTS assay to identify small molecule agonists of the endoplasmic reticulum stress response signaling pathway - cell viability counter screen (AID 1159517; calls by dose curve;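 note: HeLa cells carrying an ER stress response element beta-lactamase reporter; series mostly up to about 61 µM; % is set by controls: 0 for no effect and ±100 for the full control effect; nearly all actives have a fitted effect of over 50% in size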)
Procedure, shortened: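 Counter-screen wells were identical to the reporter wells. Cells were plated at 1,500 per well and dosed for 5 hr, then read for luminescence 30 min after CellTiter-Glo addition.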

[6] = qHTS assay to identify small molecule antagonists of the retinoid-related orphan receptor gamma (ROR-gamma) signaling pathway - cell viability counter screen (AID 1159520); note: % is set by controls: 0 for no effect and ±100 for the full control effect; nearly all actives have a fitted effect of over 50% in size
Procedure, shortened: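 Tet-on ROR gamma CHO cells were given compounds for 2 hr, then doxycycline hyclate at 1 uM final, and incubated 16 hr at 37 C. Viability was measured as ATP content by CellTiter-Glo luminescence.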

[7] = biological target: Nuclear receptor ROR-gamma (Homo sapiens) (UniProt P51449); test: qHTS assay to identify small molecule antagonists of the retinoid-related orphan receptor gamma (ROR-gamma) signaling pathway (AID 1159521)
Procedure, shortened: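 Tet-on RORγ CHO cells carrying a ROR response element–luciferase reporter were pretreated with compounds for 2 h, then induced with 1 uM (final) doxycycline hyclate for 16 h at 37 C. Antagonism was read as decreased ONE-Glo luminescence.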

[8] = qHTS assay to identify small molecule agonists of the AP-1 signaling pathway - cell viability counter screen (AID 1159525; calls by dose curve; note: nearly all actives have a fitted effect of over 55% in size)
Procedure, shortened: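 AP-1-bla ME-180 cells in Opti-MEM with 0.5% dialyzed FBS, compound exposure 5 h at 37 C in 15-point titration. Viability read in the same wells as ATP content by CellTiter-Glo luminescence, normalised to tetra-n-octylammonium bromide and DMSO controls.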

[9] = qHTS assay to identify small molecule agonists of the AP-1 signaling pathway (AID 1159526; calls by dose curve; note: % is set by controls: 0 for no effect and ±100 for the full control effect)
[10] = biological target: Retinoic acid receptor RXR-alpha (Homo sapiens) (UniProt P19793); test: qHTS assay to identify small molecule agonists of the RXR signaling pathway (AID 1159527; calls by dose curve; note: % is set by controls: 0 for no effect and ±100 for the full control effect; nearly all actives have a fitted effect of over 35% in size)
Procedure, shortened: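 GeneBLAzer RXR-alpha-UAS-bla HEK 293T cells in medium with 2% charcoal-stripped FBS, pre-incubated 5 hr at 37 C, then exposed to compounds 16 hr. Beta-lactamase reporter read by FRET substrate, 2 hr room temperature, 460/530 nm emission.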

[11] = qHTS assay to identify small molecule agonists of the RXR signaling pathway - cell viability counter screen (AID 1159529)
Procedure, shortened: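 RXR-alpha-UAS-bla HEK 293T cells in medium with 2% charcoal-stripped FBS were preincubated 5 hr, then exposed to compounds for 16 hr at 37 C. Viability was read as CellTiter-Glo luminescence after 30 min at room temperature.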

[12] = qHTS assay to identify small molecule antagonists of the retinoid acid receptor (RAR) signaling pathway - cell viability counter screen (AID 1159551); note: % is set by controls: 0 for no effect and ±100 for the full control effect; nearly all actives have a fitted effect of over 35% in size
Procedure, shortened: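 Following overnight attachment, C3RL4 reporter cells received DMSO-dissolved compounds and then retinol (1 uM final). Six hours later at 37 C, ATP content was measured by CellTiter-Glo luminescence.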

[13] = qHTS assay to identify small molecule agonists of the retinoic acid receptor (RAR) signaling pathway (AID 1159553); note: % is set by controls: 0 for no effect and ±100 for the full control effect
Procedure, shortened: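 Cell line C3RL4, RARE luciferase reporter. Treatment: compounds in DMSO, 6 hr, 37 C, 5% CO2, after overnight plating. Detection: luminescence, 30 min RT after reagent.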

[14] = qHTS assay to identify small molecule antagonists of the estrogen related receptor (ERR) signaling pathway - cell viability counter screen (AID 1224818);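 note: series mostly up to about 46 µM; viability measured after 17.5 h of compound exposure; % is set by controls: 0 for no effect and ±100 for the full control effect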
Procedure, shortened: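 Here, ERR cells are plated at 2,000 cells per well, allowed 6 h to attach, and treated with compounds in DMSO for 17.5 h at 37 C. CellTiter-Fluor is then added and fluorescence read after 30 min.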

[15] = qHTS assay to identify small molecule antagonists of the estrogen related receptor signaling pathway with the pleiotropic PPARgamma coactivator (PGC) cell viability counter screen (AID 1224822)
Procedure, shortened: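 qHTS format, DMSO compound stocks pin-transferred onto PGC/ERR cells 6 h after plating; 17.5 h exposure at 37 C, then CellTiter-Fluor fluorescence.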

Retinoic acid receptor RXR-alpha (Homo sapiens), sequence (P19793 whole entry, looked up): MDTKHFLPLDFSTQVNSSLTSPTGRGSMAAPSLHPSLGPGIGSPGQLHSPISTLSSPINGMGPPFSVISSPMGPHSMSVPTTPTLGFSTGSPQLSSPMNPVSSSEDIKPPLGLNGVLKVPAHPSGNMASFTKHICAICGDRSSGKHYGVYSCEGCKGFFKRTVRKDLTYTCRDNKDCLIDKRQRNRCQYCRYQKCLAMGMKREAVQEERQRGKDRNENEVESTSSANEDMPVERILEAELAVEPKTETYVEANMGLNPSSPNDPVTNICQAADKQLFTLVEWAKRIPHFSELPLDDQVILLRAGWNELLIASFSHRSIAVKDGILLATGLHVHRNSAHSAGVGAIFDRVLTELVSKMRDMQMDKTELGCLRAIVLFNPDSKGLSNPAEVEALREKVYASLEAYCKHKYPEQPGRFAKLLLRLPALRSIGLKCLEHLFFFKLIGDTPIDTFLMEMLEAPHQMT

NCCCC(N)(C(=O)O)C(F)F (centres undefined)
inactive: outcome [1] | outcome [2] | outcome [3] | outcome [4] | outcome [5] | outcome [6] | Potency [7] | outcome [8] | outcome [9] | Potency [10] | Potency [11] | outcome [12] | Potency [13] | outcome [14] | outcome [15]

CC[N+](CC)(CC)CCOc1cccc(OCC[N+](CC)(CC)CC)c1OCC[N+](CC)(CC)CC
inactive: outcome [1] | outcome [2] | outcome [3] | outcome [4] | outcome [5] | outcome [6] | Potency [7] | outcome [8] | outcome [9] | Potency [10] | Potency [11] | outcome [12] | outcome [14] | outcome [15]

CCOC(=O)C1=NOC(c2ccccc2)(c2ccccc2)C1
inactive: outcome [1] | outcome [2] | outcome [3] | outcome [4] | outcome [5] | outcome [6] | Potency [7] | outcome [8] | outcome [9] | Potency [10] | Potency [11] | outcome [12] | Potency [13]

CC(C(=O)O)c1cccc(Oc2ccccc2)c1 (centres undefined)
inactive: outcome [1] | outcome [2] | outcome [3] | outcome [4] | outcome [5] | outcome [6] | Potency [7] | outcome [8] | outcome [9] | Potency [10] | Potency [11] | outcome [12] | Potency [13]

C[N+]1(CC2COC(c3ccccc3)(c3ccccc3)O2)CCCCC1 (centres undefined)
inactive: outcome [1] | outcome [2] | outcome [3] | outcome [4] | outcome [5] | activity, negative = cytotoxicity [6] -0.623% [at 19 µM] | activity change, negative = inhibition [7] 7.79% [at 19 µM] | viability change, negative = cytotoxic [8] 0.502% [at 15.8 µM] | activation [9] -1.1% [at 15.8 µM] | activation [10] -0.901% [at 15.8 µM] | activity change, negative = cytotoxicity [11] -2.46% [at 15.8 µM] | activity change, negative = cytotoxicity [12] -0.8% [at 19 µM] | Potency [13]

COC(=O)Nc1ccc(Cl)c(Cl)c1
inactive: outcome [1] | outcome [2] | outcome [3] | outcome [4] | outcome [5] | outcome [6] | Potency [7] | outcome [8] | outcome [9] | Potency [10] | Potency [11] | outcome [12] | Potency [13]

CC(C)(C)C(=O)Oc1ccc(S(=O)(=O)Nc2ccccc2C(=O)NCC(=O)O)cc1
inactive: outcome [1] | outcome [2] | outcome [3] | outcome [4] | outcome [5] | outcome [6] | Potency [7] | outcome [8] | outcome [9] | Potency [10] | Potency [11] | outcome [12] | Potency [13] | outcome [14] | outcome [15]

CCCc1nn(C)c2c(=O)[nH]c(-c3cc(S(=O)(=O)N4CCN(C)CC4)ccc3OCC)nc12
inactive: outcome [1] | outcome [2] | outcome [3] | outcome [4] | outcome [5] | outcome [6] | Potency [7] | outcome [8] | outcome [9] | Potency [10] | Potency [11] | outcome [12] | Potency [13] | outcome [14] | outcome [15]

COCCOC[C@H](CC1(C(=O)NC2CCC(C(=O)O)CC2)CCCC1)C(=O)Oc1ccc2c(c1)CCC2 (some centres undefined)
inactive: outcome [1] | outcome [2] | outcome [3] | outcome [4] | outcome [5] | outcome [6] | Potency [7] | outcome [8] | outcome [9] | Potency [10] | Potency [11] | outcome [12] | Potency [13]

Source: PubChem BioAssay (Tox21)
